Among all 69,000 compounds or so, about 8,600 (12%) showed an effect of 50% or more. The sample as a whole holds a higher share of strong results than the screen did.

The subject of this assay is Plasmodium berghei. Nature of the assay: Screen against P. berghei liver stage (PbLuc), transformed with Luciferase, at 10uM. Type of assay: functional, HepG2. Particulars: tested at 10 uM.
Take `COc1cc(CN2CC[C@H](NC(C)=O)[C@@H](O)CC2)ccc1F`: the INHIBITION is -13.7%.

Take `CNc1cncc(C2CCCN2C(=O)c2ccc3c(c2)CCC3)n1` (stereo not drawn): the INHIBITION was 54.5%.

Take `O=C(Cc1ccon1)NC1CCCN(c2ccccc2F)C1=O` (stereo not drawn): the INHIBITION worked out at 9.72%.

For `Fc1ccc(CNCc2nnc3n2CC(C(F)(F)F)CC3)cc1` (stereo not drawn), the INHIBITION turned out to be 63%.

In the case of `Cc1ccc(CNC(=O)c2nn(C)c3c2CS(=O)(=O)CC3)o1`, the INHIBITION amounted to 30.8%. For `Cn1cc(CN2CCC3(CC2)CN(C(=O)c2cnccn2)CCO3)cn1`, the INHIBITION was -13.2%.

Regarding `Nc1cc(-c2ccc(C(=O)O)cc2O)c2cc[nH]c2n1`, the INHIBITION is 2.91%. For the compound `O=C(c1ccccc1F)N1CCCC1Cn1c(=O)oc2ccccc21` (stereo not drawn), the INHIBITION is reported as -1.4%.

As for `CC(C)c1nnc(CNC2CCCN(Cc3noc(C4CC4)n3)C2)o1` (stereo not drawn), the INHIBITION is on record as 19.5%. The result for `c1cnn(CC2CN(c3ncnc4[nH]ccc34)CCO2)c1` (stereo not drawn) reads 13.3%.

In the case of `c1cc(CN2C[C@@H]3OCCN(CC4CCCO4)[C@@H]3C2)cs1` (stereo partly drawn), the INHIBITION amounted to 46.2%. With `Fc1cccc(-c2c[nH]c(C3CCCN3)n2)c1` (stereo not drawn) the figure was -4.62%. With `COc1ccc(OC)c(Sc2ncccc2C(=O)NCC2CC2)c1` the figure was 23.3%; with `CNc1cc(C)nc(C2CN(Cc3cncs3)CCO2)c1` (stereo not drawn), 11.1%; with `O=C(C1CCC1)N1CCC(C(=O)N2CCC(c3ccc(F)cc3)C2)CC1` (stereo not drawn), 62.8%.

Consider `O=C(O)Cn1nc(C2CC2)c2c(-c3ccco3)ccnc21`, for which the INHIBITION came to 22%. `COc1ccccc1OC1CN(C(=O)Cc2c(C)nc3ccccn23)C1`: the INHIBITION came out at -7.2%.

For the compound `O=C(NCC(O)(c1ccco1)C1CC1)c1c(F)cccc1Cl` (stereo not drawn), the INHIBITION amounted to 46.7%. Take `CCc1ccc(C(=O)N2CCC(c3nncn3CC)CC2)o1`: the INHIBITION is given as 28.1%. With `Cn1cc(C2CC(=O)NC23CCN(Cc2nccs2)CC3)cn1` (stereo not drawn) the figure was -0.371%; with `CCOc1ccccc1OC1CCN(C(=O)c2c[nH]nn2)CC1`, 33.8%. As to `O=C([C@H]1CC[C@@H]2[C@@H](CCN2C2CCOCC2)O1)N1CCOCC1`, the INHIBITION is on record as 25.6%.

For `Cc1cccc(C(C(=O)NCc2nc(-c3cccnc3)no2)N(C)C)c1` (stereo not drawn), the INHIBITION is 15.3%. For the compound `Cc1nc(C)n(CCNS(=O)(=O)NCc2ccccc2)n1`, the INHIBITION is recorded as 49.9%. Take `Cc1cc(-n2nnc(C(=O)O)c2-c2ccncc2)ccc1F`: the INHIBITION was determined as 49.9%.

On to `CN(C)CCOCc1nnc2n1CCN(Cc1ccoc1)CC2`, for which the INHIBITION was 0.618%. Consider `N#Cc1c(CN2CCCC2Cn2cncn2)cn2ccccc12` (stereo not drawn), for which the INHIBITION stood at -36%. Regarding `O=C(COc1ccccc1)N(Cc1ccncc1)C1CC1`, the INHIBITION stood at 61.9%. In the case of `CCS(=O)(=O)N1C[C@@H]2CN(Cc3ccco3)CCO[C@@H]2C1`, the INHIBITION amounted to -39.2%. The result for `COc1ccc(OC)c(C2SCC(=O)Nc3n[nH]cc32)c1` (stereo not drawn) reads 70.6%. With `COc1ccccc1CC(=O)N1CC[C@H](O)[C@]2(CCCO2)C1` the figure was -12.2%; with `CN(Cc1nccn1C)C(CO)c1cccc(Br)c1` (stereo not drawn), 33.7%; with `O=C(NC1CC1)N1CCc2ncnc(-c3ccncc3)c2CC1`, -17%. As to `Cn1c2ccccc2c2ncn(CCN3CCOCC3)c(=O)c21`, the INHIBITION was determined as 63.6%.

For `Cc1ccc(NC(=O)NCCn2cnc(C)c(C)c2=O)cc1F`, the INHIBITION is given as -16.4%. On to `Cc1ccc(CN2CCc3c(CN4CCCC4)n[nH]c3C2)s1`, for which the INHIBITION is on record as 26.5%. The result for `Nc1cc(-c2cccc3c2CCNC3)ncn1` reads 28.7%; that for `CC(=O)c1ccc(C(=O)NCCCOC(C)c2ccccc2)s1` (stereo not drawn), 29.2%. With `Nc1nc(NCCO)cc(N2CCc3c([nH]c4ccccc34)C2)n1` the figure was 78.5%. In the case of `O=C(NCc1ccc2c(c1)OCO2)c1ccc(N2CCCCC2)nn1`, the INHIBITION worked out at 33.4%. With `Cc1cccc(NCC(=O)Nc2cc(F)ccc2F)c1C(N)=O`, the INHIBITION is listed as -33.7%. With `Cc1ccc(-c2nnc(CN3CCCCC3Cn3cncn3)o2)cc1` (stereo not drawn) the figure was -29.8%; with `O=C([C@H]1CCCO1)N1CC[C@H](O)[C@@H]1Cc1cccnc1`, 39.4%; with `CCCc1ccc(S(=O)(=O)NC(=O)CCC2CCCO2)cc1` (stereo not drawn), 4.71%. For `Cc1cccc(C(=O)N2CCCCC2c2[nH]ncc2S(C)(=O)=O)c1` (stereo not drawn), the INHIBITION is 4.08%. Take `CC(C)CN1CCC2(C1)CN(c1ncccn1)C2`: the INHIBITION is listed as 5.12%. `COc1ccc(-c2n[nH]cc2CN(C)Cc2nccn2C)c(F)c1`: the INHIBITION was 51.5%. For `O=C(Cc1n[nH]c2ccccc12)N1CCCCC1Cn1cccn1` (stereo not drawn), the INHIBITION stood at -31.5%. The result for `O=C(NC1CC1)c1cc2c(s1)CCN2C(=O)C1CC1` reads 51.4%; that for `N#Cc1ccccc1CN1C[C@H]2CC[C@@H](C1)N(CC1CCC1)C2=O`, 42.6%. With `O=C(NC1CC1)N1CCOCC2(CCN(Cc3cccs3)C2)C1` (stereo not drawn) the figure was -0.371%; with `COc1c(C)cc(CNCc2ccnc(N3CCOCC3)c2)cc1C`, 28.8%.

Take `COc1ccc(NC(=O)C2CC(=O)N(C)C2)cn1` (stereo not drawn): the INHIBITION was 45.7%. Regarding `Cc1ccc(-c2cc(CN3CCc4cncnc4C3)on2)cc1`, the INHIBITION is given as -8.91%.

With `COc1cccc(N2CCN(CCC(=O)NC3CCCC3)CC2)c1`, the INHIBITION is 24.5%.

Regarding `Cc1nn(C)c(N(C)C)c1CNCc1cccnc1N1CCOCC1`, the INHIBITION is -69.3%. With `Cc1cccnc1[C@]1(O)CC[C@H]2CN(Cc3cccc(Cl)c3Cl)C[C@H]21` the figure was 15.9%; with `Cc1cnc2n(c1=O)CC(C(=O)Nc1ccccc1Cl)CS2` (stereo not drawn), -17%; with `COc1cc(CN2CCCC2)ccc1Oc1ccc2c(c1)CC(CN)O2` (stereo not drawn), 69%. With `CCN1CCOCC12CCN(c1nccs1)CC2` the figure was 54.8%; with `CN1CCN(C(=O)c2cccn2C)Cc2cccnc21`, 16.4%; with `COc1ccc(C(=O)N2C[C@@H](O)[C@H](NCCc3ncccc3C)C2)cc1`, -15.3%.

In the case of `CN1CCN(C(CNC(=O)c2ccc(Cl)cc2F)c2cccs2)CC1` (stereo not drawn), the INHIBITION amounted to 66.7%. As for `COCC(C)N(C)C(=O)NC1CCN(S(C)(=O)=O)CC1` (stereo not drawn), the INHIBITION was 36.2%. With `CC(=O)N1CCCN(Cc2csc(-c3ncccn3)n2)CC1` the figure was 30.8%. `CC(C)(C)c1ccc(CN2C[C@H]3CC(O)C[C@H]3C2)c(OCC(N)=O)c1` (stereo partly drawn): the INHIBITION stood at -2.85%.

Consider `COCCN(CCN(C)C)C(=O)NC1CC1`, for which the INHIBITION came to 7.25%.

With `CNc1cc(C2CCCN2Cc2ccc(OCC(=O)O)cc2)ccn1` (stereo not drawn), the INHIBITION is recorded as -17.7%. In the case of `Cc1ccc(OC2(C(=O)O)CCN(C(=O)CCc3ccco3)CC2)cc1`, the INHIBITION was determined as 31.4%.

For `NC(=O)c1cccc(CCNC(=O)N2CCCC2)c1`, the INHIBITION worked out at 58.1%.

Take `COc1ccccc1-c1ncc(CN2CCC3(CCN(C)C3)CC2)cn1`: the INHIBITION is on record as 18.4%. `CS(=O)(=O)NC1CCCN(C(=O)Nc2ccccc2Cn2cccn2)C1` (stereo not drawn): the INHIBITION is reported as 20.9%. As for `Fc1ccc(CN2C[C@@H]3OCCN(CCN4CCCC4)[C@@H]3C2)cc1`, the INHIBITION turned out to be 11.3%. `CC(=O)N1CCN(C(=O)c2cnc(OC(C)C)c(Cl)c2)CC1`: the INHIBITION is reported as -2.32%. The result for `Cc1cc(C)n(CCC(=O)N2CCCCC2c2nccs2)n1` (stereo not drawn) reads 36.3%; that for `CCc1nc(CN2CCCC2C(=O)NC)cs1` (stereo not drawn), 49%.

As to `CCOC(=O)C1(O)CCN(C(=O)Nc2cccc(F)c2)CC1`, the INHIBITION is recorded as -16.9%.

For the compound `O=C(NCCn1ccc(-c2ccccn2)n1)c1ccncc1`, the INHIBITION was 31.2%. With `CN(CCO)C[C@@H]1CN(C(=O)c2cccc(OC(F)F)c2)C[C@@H]1CO` the figure was 3.19%; with `COc1ncc(NCc2ccc(C#N)cc2)cc1C(N)=O`, 8.12%; with `CCOc1ccc(S(=O)(=O)N(C)Cc2cnn(CC)c2)cc1`, 55.7%. For `CS(=O)(=O)NC[C@]1(O)CCN(C(=O)Cc2cccs2)C[C@H]1O`, the INHIBITION turned out to be -8.12%. As to `CCN1C[C@@H]2[C@@H](OC)CCN(C(=O)c3cc(C)nn3CC)[C@@H]2C1`, the INHIBITION came out at 84.1%.

Turning to `Cc1nccn1CCCNc1ccc(Cl)c(C#N)n1`, the INHIBITION is on record as -9.39%.

Turning to `CC[C@@H]1C[C@H](C(F)(F)F)n2nc(C3CCN(S(=O)(=O)CC)CC3)cc2N1`, the INHIBITION is 46%. For `CN1[C@@H]2CC[C@H]1CN(c1cc(Sc3cccs3)nc(N)n1)CC2`, the INHIBITION is 49.2%. As for `CS(=O)(=O)N1CCC2(CC1)CN(CC1CC1)CC21CCNC1=O` (stereo not drawn), the INHIBITION worked out at 3.81%. Turning to `Cc1cc(C[C@@H]2CCC[C@H]2NCc2ccc(C(F)(F)F)cc2)on1`, the INHIBITION was 41.2%. With `CO[C@H]1CN(C(=O)c2cccc(C)n2)CC[C@@]12CCCO2` the figure was 21.7%; with `Cc1cccc(CC(=O)Nc2cnn(C3CCOC3)c2)c1` (stereo not drawn), -13.6%. With `CC(=O)Nc1nc2c(s1)C1(CCN(C)CC1)Nc1ccccc1S2` the figure was 10%; with `CC1CN(CC(=O)NCCc2ccccc2)CCN1c1nccs1` (stereo not drawn), 33.7%. Consider `Cc1nn(C)c2ncc(S(=O)(=O)N3CCCC(C)CC3)cc12` (stereo not drawn), for which the INHIBITION worked out at 45.1%. With `O=C(CC1CC1)N1CC[C@H]2[C@@H]1CCC(=O)N2Cc1ccncc1` the figure was 29%; with `C[C@@H]1CN(C(=O)c2cccc(F)c2)C[C@]12CCN(c1ccsc1)C2=O`, 50.9%. The result for `Cc1ccc2oc(CN3CCC(C(=O)O)(n4ccnc4)CC3)c(C)c2c1` reads -23.5%.

As for `CCOc1cc(CNCCCn2ccnc2)cc(Cl)c1OC`, the INHIBITION is listed as 49.5%.

Take `CN(Cc1ccsc1)C(=O)CN1CCOC(Cn2cccn2)C1` (stereo not drawn): the INHIBITION is recorded as 33%. The result for `CCN(CC)Cc1cn2c(n1)CN(C(=O)c1cc(C)on1)CC2` reads 38.1%; that for `Cc1ccc(C2CSCCN2CC(=O)N2CCOCC2)cc1` (stereo not drawn), 15.3%; that for `CCc1nc2ccccc2c(=O)n1CC1(O)CCN(S(C)(=O)=O)CC1`, 52.9%. As to `CC(C)c1cc(-c2cnn(C)c2C2CC2)c(C#N)c(N)n1`, the INHIBITION is listed as -14.3%.

As to `Cc1cccc(N2CCN(C(=O)NC(C)c3nncn3C)CC2)c1` (stereo not drawn), the INHIBITION is given as -38.2%.

On to `Fc1ccc(-c2nc(CNC3CCc4ncnn4C3)cs2)cc1` (stereo not drawn), for which the INHIBITION was found to be 48.8%. With `c1cnc(N2CC[C@@H](N3CCOCC3)[C@@H]2Cc2ccncc2)nc1` the figure was 60%; with `Cc1nc(CN(C)CC2CCCN(CCc3ccc(Cl)cc3)C2)n(C)n1` (stereo not drawn), 39.3%. Take `CCc1cnc(N2CC[C@@H]3CN(C(C)=O)CCO[C@@H]3C2)nc1`: the INHIBITION is reported as 45.8%. With `CC1CCN(CCNC(=O)Nc2ccc(F)cc2Cl)CC1`, the INHIBITION was 56.4%.

Source of the values: ChEMBL document CHEMBL4513216, “Probing the Open Global Health Chemical Diversity Library for Multistage-Active Starting Points for Next-Generation Antimalarials” (ACS Infect Dis, 2020).
